Screening results from PubChem.
Hits are enriched below; roughly 4.1% of the tested compounds scored in any of these assays.
DAX1 inh-1 – DAX1 (NR0B1) inhibitors, primary screen, cell-based, HEK293, Gal4-DAX1, luciferase luminescence; Nuclear receptor subfamily 0 group B member 1 (Homo sapiens), P51843; HEK293 Gal4-DAX1 luciferase reporter; inhibition, % at 6.75 µM; 340,000 tested, 0.99% active;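 active = inhibition above the mean over all tested compounds plus 3 SD, cut at about 4.2% in these data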;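 also: 0% = DAX1-transfected cells with DMSO and 100% = empty-vector control cells with DMSO; inhibition shows as a rise in luminescence from relieved DAX1 repression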
Target sequence (P51843 207-470 limits assumed): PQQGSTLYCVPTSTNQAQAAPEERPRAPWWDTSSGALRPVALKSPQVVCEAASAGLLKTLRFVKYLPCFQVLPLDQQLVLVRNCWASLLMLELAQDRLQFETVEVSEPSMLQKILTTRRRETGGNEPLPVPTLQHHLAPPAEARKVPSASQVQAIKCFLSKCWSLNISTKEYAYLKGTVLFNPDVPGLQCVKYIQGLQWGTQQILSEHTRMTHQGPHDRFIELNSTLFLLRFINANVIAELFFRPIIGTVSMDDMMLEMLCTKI
DAX1 inh-2 – DAX1 (NR0B1) inhibitors on StAR promoter, primary screen, cell-based, luminescence, SF-1 (NR5A1), full-length DAX-1; HEK293T StAR-luciferase reporter, SF-1/DAX-1 repression relief; AID 652010, 2013; inhibition, % at 6.8 µM; 370,000 tested, 1.1% active;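 active = inhibition above the mean over all tested compounds plus 3 SD, cut at about 3.6% in these data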;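 also: 0% = DAX-1 cells with DMSO and 100% = cells lacking DAX-1 with DMSO; higher inhibition means more luminescence from relief of DAX-1 repression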
hcDAF-12 act – H. contortus DAF-12 nuclear receptor activators, primary screen, cell-based, luminescence, HEK293, lit1-tk-luc reporter; activation, % at 6.8 µM; HEK293 hcDAF-12 lit1-tk-luc reporter; 0% DMSO, 100% Δ7-dafachronic acid; 370,000 tested, 1.4% active;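 active = activation above the mean of all tested compounds plus 3 SD, cut at about 5.5% in these data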;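 also: 100% = response to 3 µM Δ7-dafachronic acid high control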
hgDAF12 agonist – H. glycines DAF-12 receptor agonists, primary screen, cell-based, luminescence, HEK293, GAL4 fusion, UAS-luciferase. Nuclear hormone receptor DAF-12 (Heterodera glycines), GAL4 fusion. HEK293 GAL4-hgDAF12 UAS-luciferase reporter, agonist luminescence; normalized to butyrate control. activation, % at 6.8 µM. 370,000 tested, 1.8% active. AID 687014, 2013;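 active = activation above a cutoff set at the mean of all screened compounds plus 3 SD, cut at about 10% in these data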;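 also: 0% = DMSO wells and 100% = sodium butyrate wells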
ssDAF-12 act – S. stercoralis DAF-12 nuclear receptor activators, primary screen, cell-based, luminescence, HEK293, GRIP1 co-expression, lit1-tk-luc; HEK293 ssDAF-12/GRIP1 lit1-tk-luc reporter; % of 3 µM dafachronic acid response; activation, % at 6.8 µM; 370,000 tested, 1% active; AID 652126, 2013;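 active = activation above the mean over all tested compounds plus 3 SD, cut at about 0.9% in these data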;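 also: 0% = DMSO-only wells and 100% = 3 µM delta7-dafachronic acid wells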
Numbers without * were called inactive; / = not tested or not shown; ! = not confirmed by another sample.

SMILES	DAX1 inh-1	DAX1 inh-2	hcDAF-12 act	hgDAF12 agonist	ssDAF-12 act
COc1cccc(NC(=O)c2csc3c2CCCC3)c1	0	2	1	11*	0
COc1ccc(S(=O)(=O)N2CCCCCC2)cc1C(=O)N(C)Cc1cccs1	-2	-1	-2	-2	-1
COc1cc(/C=N/NC(=O)c2ccccc2)ccc1O	5.9*	1	4	5	-1
CCc1c(C)nc(SCC(=O)NNC(=O)c2ccco2)[nH]c1=O	1	1	6.0*	2	0
Nn1c(SCC(=O)N2CCOCC2)nnc1-c1cc(-c2ccc(F)cc2)n[nH]1	/	2	-1	0	-1
O=C(Nc1ccc2c(c1)Cc1ccccc1-2)c1ccccc1F	4	1	1	11*	0
COc1ccc(/C=C2\CCc3c2nc2ccccc2c3C(=O)O)cc1OC	0	4.3*	4	1	0
CCc1nnc(NC(=O)CSc2nc3[nH]ncc3c(=O)[nH]2)s1	0	0	1	0	-1
CC1(Cc2cccc(C(F)(F)F)c2)C(=O)Nc2c(Cl)ccc(Cl)c21 (configuration not stated)	/	0	-2	-2	-2
O=C(Nc1cccc(Cl)c1)NC1CC2CCC(C1)N2Cc1cccs1 (configuration not stated)	4.6*	1	0	0	-1
Cc1ccc(C(=O)Cc2nc3ccccc3[nH]2)cc1	0	1	2	6	0
O=C(Nc1nc2c(Cl)ccc(Cl)c2s1)c1ccco1	2	0	5.6*	1	0
CN(c1ccccc1)S(=O)(=O)c1cccc(NC(=O)CCN2C(=O)C3CCCCC3C2=O)c1 (configuration not stated)	-1	-2	1	0	1.8*
O=C(N/N=C/C1CCCCC1)c1ccccn1	0	4	6.3*	12*	0
COc1ccc(NC(=S)NC(=O)/C=C/c2ccco2)cc1	4.8*	0	1	10	-1
O=C(c1cc2ccccc2oc1=O)N(Cc1ccc(F)cc1)C1CCS(=O)(=O)C1 (configuration not stated)	4.5*	2	3	3	0
Cc1cc(C(=O)C(=O)O)c(C)n1-c1ccc(Cl)c(Cl)c1	0	0	0	-2	1.0*
COc1ccc(NC(=O)CN(C)C(=O)CCCc2c[nH]c3ccccc23)cc1	-1	0	1	0	-1
COc1c(C)cccc1C(=O)Nc1ccc(CN2CCOCC2)cc1	4	4	6.0*	7	-1
C=CCOC(=O)c1sc(NC(=O)c2ccco2)nc1C	2	3	5	11*	0
CC(=O)c1c(C)[nH]c(C(=O)COC(=O)C2CC2)c1C	1	0	-1	-2	-1
CCCC/C(O)=C1\C(=O)CC(C)(C)CC1=Nc1ccc(N)cc1	6.0*	1	0	3	-1
COC(=O)[C@]12C[C@H](CC(=O)NCc3cccc4ccccc34)C(=O)N(CCC3=CCCCC3)C1=C[C@H](C1CCCC1)O[C@@H]2C	/	-1	2	2	-1
O=C(N/N=C/c1ccccc1[N+](=O)[O-])c1cnccn1	4.3*	1	-2	2	0
COc1ccccc1C(=O)NCC(=O)Nc1ccc2c(c1)OCO2	0	0	-2	-1	-1
SMILES	DAX1 inh-1	DAX1 inh-2	hcDAF-12 act	hgDAF12 agonist	ssDAF-12 act
CC(C)Cn1c(-c2cccnc2)nc2c1c(=O)[nH]c(=O)n2CC(C)C	1	0	-1	0	-1
O=C(c1ccc(CS(=O)(=O)c2ccc(Br)cc2)o1)N1CCN(c2ccccn2)CC1	-3	-1	-1	-1	-1
C/C(=N\NC(=O)c1cc2ccccc2cc1O)c1cccs1	1	1	5	2	0
O=S1(=O)c2ccc(N3CC[C@H](O)C3)cc2O[C@@H]2CCN1C2	/	1	0	-3	-1
O=C(Nc1cccc2ccccc12)c1ccco1	/	-1	2	0	-1
COc1ccc(CCNC(=O)c2cc3c(=O)n(C)c4ccccc4c3n2C)c(OC)c1	0	0	-2	0	-2
CCc1cccc(CC)c1NC(=S)NCc1nc2ccccc2[nH]1	5.4*	0	2	1	0
COCc1cc(C)nc(SCC(=O)Nc2ccc(N3CCOCC3)cc2)c1C#N	0	-6	-1	-1	-1
COC(=O)c1cc(N=Cc2c(O)c3ccccc3oc2=O)cc(C(=O)OC)c1	9.2*	/	/	/	/
CC(C)CN1C(=O)C[C@@]2(C(=O)N(C)c3ccc(NC(=O)c4cc(F)ccc4F)cc32)C1c1ccccc1 (some centres not stated)	/	0	0	-3	-2
C[N+](C)(C)CCOC(=O)CCC(=O)OCC[N+](C)(C)C	0	1	-1	11*!	-1
O=C(Nc1cccc2nsnc12)c1ccc2c(c1)OCO2	1	1	2	8	-1
Cc1ccc(-n2nc3c(n2)/C(=N/O)CC/C3=N\O)cc1	-1	4.4*	5	12*	1
CCNC(=O)C1CCCN(c2nc(C)cc(C)n2)C1 (configuration not stated)	2	0	0	-4	-1
CNC(=O)CSc1nc2sccc2c(=O)n1-c1ccccc1	4.6*	0	0	-1	0
CC(NC(=O)c1c(O)c2ccccc2n(C)c1=O)c1ccccc1 (configuration not stated)	3	0	6.0*	5	0
NC(=O)c1ccc(-c2ccc(Br)cc2)o1	-1	0	-1	4	-1
NC(=O)CCN1CCC(c2nc3ccccc3s2)CC1	1	0	0	1	-1
COc1cccc2c1OC1(CCN(C(C)C)CC1)N1N=C(c3cccnc3)CC21 (configuration not stated)	6.8*	0	1	8	-1
COC(=O)[C@]12CCCCC=C1N(Cc1ccc(OC)cc1)C(=O)[C@@H]2CC(=O)NCc1cccs1	/	0	-1	-4	-1
CCN1CCCC1CNC(=O)Cn1nc(C)n2c(cc3cc(F)ccc32)c1=O (configuration not stated)	1	1	0	-1	0
CC(Sc1ncccn1)C(=O)N1CCc2ccccc21 (configuration not stated)	1	1	5.8*	-1	-1
O=C(CNC(=O)c1cccc(S(=O)(=O)N2CCc3ccccc32)c1)Nc1ccccc1Br	-2	-1	-2	-7	1.2*
